From PubChem BioAssay
An excerpt weighted towards active compounds, which were near 2% of everything screened.
NPSR antagonist = antagonists of human neuropeptide S receptor cAMP signaling; Q6W5P4; CHO-NPSR cells, cAMP TR-FRET, antagonist mode; Potency, µM (titrated, usually from 38.3 µM), usual class: inhibitors; 220,000 compounds, 1% hits; AID 1461; further: nearly all actives have a fitted effect of over 50% in size
PKM2 act = activators of human pyruvate kinase M2; purified PKM2, Kinase-Glo ATP luminescence, activation; response scale: 0% is enzyme alone, no compound; 260,000 compounds, 0.34% hits; Potency, µM (titrated, usually from 57.5 µM), hits mostly activators; AID 1631; further: nearly all actives have a fitted effect of over 55% in size
Target sequence (P14618 whole entry, looked up): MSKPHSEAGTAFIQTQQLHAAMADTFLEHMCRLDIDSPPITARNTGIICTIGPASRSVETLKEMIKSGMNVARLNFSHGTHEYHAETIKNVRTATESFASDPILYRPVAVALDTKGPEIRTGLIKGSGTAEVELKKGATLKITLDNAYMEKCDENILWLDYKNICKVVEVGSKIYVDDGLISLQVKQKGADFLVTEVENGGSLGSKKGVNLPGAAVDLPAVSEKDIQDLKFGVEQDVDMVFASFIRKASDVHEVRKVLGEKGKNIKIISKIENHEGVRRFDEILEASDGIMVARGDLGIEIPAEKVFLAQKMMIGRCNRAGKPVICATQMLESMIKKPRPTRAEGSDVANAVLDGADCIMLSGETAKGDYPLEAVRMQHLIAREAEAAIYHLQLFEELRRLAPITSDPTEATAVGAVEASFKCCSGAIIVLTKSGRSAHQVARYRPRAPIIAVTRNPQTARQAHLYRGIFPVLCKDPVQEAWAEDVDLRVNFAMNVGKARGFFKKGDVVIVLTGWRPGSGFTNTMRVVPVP
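hPK-M2, >95% pure; 0.1 mM ADP / 0.5 mM PEP final; imidazole pH7.2 buffer w/ 7 mM MgCl2, 50 mM KCl; 1 h RT; Kinase-Glo lum. Intermediate enzyme activity for dual inhibitor/activator qHTS.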
IL-2 act = activates IL-2 in a cell-based reporter assay; IL-2 activation reporter assay, cell-based qHTS; stimulated with anti-CD3/CD4/CD28 beads; in transgenic mouse T cells; activation, % (series mostly up to about 46 µM); 360,000 compounds, 0.065% hits; in the data active means activation above about 50%; inconclusive means mostly about 30% to 49%
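Unstimulated transgenic mouse T cells preincubated 60 min with compound, then stimulated with anti-CD3/anti-CD4-coated beads plus anti-CD28 for 18 h at 37 degrees C. IL-2 response read as EGFP and DsRed fluorescence by plate cytometry.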
ClpP mod = qHTS Assay for Activators of ClpP. 340,000 compounds, 1.9% hits. AID 651965, 2013. purified B. subtilis ClpP, FRET peptide cleavage, 20 min. Potency, µM (highest dose often 57.5 µM). ATP-dependent Clp protease proteolytic subunit (Bacillus subtilis (strain 168)), P80244; active means well fitted falling curve with a large enough effect; inconclusive means small, poorly fitted or top-dose-only effect; inactive means no such curve, though single readings can be large or run the other way; further: the source files actives as falling curves though it sought activators and does not explain the sign; nearly all actives have a fitted effect of over 65% in size
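ClpP 10 microg/mL final, pH 8 Tris/KCl buffer with BSA, glycerol, Tween-20; compound pinned in; FRET-FV substrate; RT 20 min; Ex320/Em430; ΔFRET vs ADEP 5.8 microM, DMSO, no enzyme.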
A number is an active result; i = inactive; ? = inconclusive; nt = not tested or not shown; [ ] = remark or other dose. Unless noted, the call rests on the fitted dose curve; in most records, active means well fitted curve in the direction sought with a large enough effect; inconclusive means small, poorly fitted or top-dose-only effect, or another doubt; inactive means no such curve, though single readings can be large; an effect the other way counts as inactive or inconclusive.

SMILES | NPSR antagonist | PKM2 act | IL-2 act | ClpP mod
COc1nnc(-c2ccc(N3CCOCC3)c(NC(=O)C3CCCCC3)c2)c2ccccc12 | ? | i | i | i
Cc1ccc(C)n1CCN1CCN(C(=O)c2ccc(Cl)cc2)CC1 | i | i | i | nt
COc1cc(-c2nc(-c3ccc4c(c3)-c3ccccc3S4(=O)=O)c(-c3ccccc3)[nH]2)cc(OC)c1OC | i | i | i | i
COC(=O)NNC(=O)COc1ccc2ccccc2c1Br | i | i | i | 25.1µM
Cc1ccc([N+](=O)[O-])c(OCCn2cnc3ccccc32)c1 | i | 8.9µM | i | i
O=C(CN1C(=O)CCc2cc(S(=O)(=O)N3CCOCC3)ccc21)Nc1cccc(C(F)(F)F)c1 | nt | nt | nt | i
Cc1ccccc1CNC(=O)c1ccccc1N | i | i | i | 10µM
COc1cc(NC(=O)CSc2nc(=O)n(CCCN3CCOCC3)c3c2CCC3)cc(OC)c1 | nt | nt | i | 25µM
COC(=O)c1cnc(N2CCCN(S(=O)(=O)c3ccc(C(F)(F)F)cc3)CC2)nc1C(F)(F)F | i | i | i | i
CC(C)Oc1ccc(CNC(=O)C2CCN(C(=O)c3sccc3-n3cccc3)CC2)cc1 | nt | nt | nt | i
CC(C)(C)OC(=O)N1CCC[C@H]1C(=O)OCC(=O)Nc1cc(S(C)(=O)=O)ccc1Cl | nt | nt | i | i
O=S(=O)(c1cccc(Cl)c1)N1CCN(S(=O)(=O)c2ccc3c(c2)OCCO3)CC1 | nt | nt | i | nt
CC(C)C[C@H](NC(=O)c1nc[nH]c1C(=O)NC1CCNCC1)C(=O)OCc1ccccc1 | nt | nt | i | i
CC1CCc2c(sc(NC(=O)Cn3nc(C(=O)O)c4ccccc4c3=O)c2C#N)C1 (stereo unspecified) | i | i | i | i
CCOc1ccc2nc(N3CCN(C(=O)c4ccc(S(=O)(=O)CC)cc4)CC3)sc2c1 | nt | nt | nt | i
COc1cccc(N=Nc2c(N)[nH]n3c(=O)cc(-c4ccccc4)nc23)c1 | i | i | i | i
CCCNC(=O)NS(=O)(=O)c1cnccc1Sc1ccc(Cl)cc1 | i | i | i | i
COc1ccc(OC)c(S(=O)(=O)N(C)CC(=O)N2CCN(c3cccc(Cl)c3)CC2)c1 | ? | i | i | i
CCOC(=O)c1cc(-c2ccc(OC)cc2F)nc2c1c(C)nn2CCC#N | ? | i | i | 25.1µM
c1ccc(C2Nc3ccccc3-c3nc4ccccc4n32)cc1 (stereo unspecified) | i | i | i | i
O=S(=O)(c1cccs1)N1CCN(Cc2nc3ccccc3s2)CC1 | ? | 22µM | i | i
CCOC(=O)c1c(NC(=O)c2ccc(C)cc2)sc2c1CCCCC2 | nt | nt | nt | i
COc1ccc(C2CC(c3ccccc3)=NN2C(=O)CSc2nnnn2-c2cccc(C)c2)cc1 (stereo unspecified) | nt | nt | i | nt
C=C1CCN([C@@H](Cc2ccccc2)C(=O)Nc2ccc(OC)cc2)S(=O)(=O)c2ccccc21 | nt | nt | i | i
O=S(=O)(c1cccc(Br)c1)N1CCN(S(=O)(=O)c2ccc3c(c2)OCCO3)CC1 | nt | nt | i | nt
SMILES | NPSR antagonist | PKM2 act | IL-2 act | ClpP mod
Cc1ccc(NC(=O)CN2C(=O)N/C(=C/c3ccc(C)s3)C2=O)cc1 | i | i | 53.1 | i
O=C(Cn1cnc([N+](=O)[O-])n1)N/N=C/c1cc(Cl)ccc1O | i | i | i | nt
CCc1nnc(NS(=O)(=O)c2ccc(NC(=O)OC)cc2)s1 | i[7.67 µM] | 28µM | i | i
COc1ccc(N2CCN(C(c3ccccc3OC)c3nnnn3C3CCCC3)CC2)cc1 (stereo unspecified) | ? | i | i | i
N#Cc1ccccc1NC(=O)COC(=O)/C=C/c1cn(-c2ccccc2)nc1-c1ccc(Cl)cc1 | i | i | i | nt
COc1ccc(OC)c(-c2cc(C(=O)N3CCc4ccccc4C3)no2)c1 | ? | i | i | 25.1µM
CCn1c2ccccc2c2cc(C3C(C#N)=C(C)NC(C)=C3C#N)ccc21 | i | i | i | 16µM
COCn1c(-c2ccc(OC)c(OC)c2)nc2ccccc21 | i | i | i | 28µM
O=C(NC1CC(=O)N(c2ccccc2)C1)N1CCN(C(=O)c2ccco2)CC1 (stereo unspecified) | nt | nt | i | i
CCOC(=O)c1[nH]c2ccc(OCC)cc2c1NC(=O)CN1CCC2(CC1)OCCO2 | i | i | i | 25.1µM
COc1ccc(-c2ccc(-c3noc(-c4cccc(OC)c4)n3)c(OC)n2)cc1 | i | i | i | 3.2µM
O=C(NNC1=C(C(=O)C(F)(F)F)CCC1)c1ccccc1Cl | i | i | i | 28µM
Cc1cccc(C)c1OC(=O)CSc1nnc(-c2ccc3c(c2)OCO3)o1 | nt | nt | nt | 25µM
CC(=O)Nc1cccc(Oc2ccc([N+](=O)[O-])cc2Cl)c1 | i | i | i | nt
COc1ccc2c(c1)NC(C)(C)C=C2C | i | nt | i | nt
CCOC(=O)CSc1ccc(-c2nc3ccccc3[nH]2)cn1 | i | i | i | 32µM
O=C(OCc1ccc2c(c1)OCO2)c1ccc(S(=O)(=O)N2CCCC2)cc1 | i | 8.9µM | i | i
CCn1nnnc1SCC(=O)N1CCOCC1 | i | i | i | i
Cc1ccc(-c2csc3ncnc(-n4cnc5ccccc54)c23)cc1 | i | i | i | 28µM
COC(=O)c1ccc(C(=O)OC)c(NC(=S)N2CCOCC2)c1 | i | i | i | 32µM
COc1ccc(C(CNC(=O)C(C)Oc2ccc(Br)cc2)N2CCOCC2)cc1 (stereo unspecified) | nt | nt | i | 28.2µM
CC(C)(C)c1cc(NCc2ccccn2)n2ncc(-c3ccccc3)c2n1 | ? | i | i | nt
CCOc1ccc(C(=O)OCC(=O)NC2CCCC2)cc1OCC | nt | nt | i | i
N#C/C(=C/c1ccc(N2CCCCCC2)o1)c1ccc(Cl)cc1 | 10µM | ? | i | i
COc1ccc(N2CCN(S(=O)(=O)CCNC(=O)COc3ccccc3)CC2)cc1 | nt | nt | i | 18µM
SMILES | NPSR antagonist | PKM2 act | IL-2 act | ClpP mod
COC(=O)c1cc(NS(=O)(=O)c2ccc(NCc3cccnc3)c(N)c2)cc(C(=O)OC)c1 | i | i | i | i
CCCC1Cc2nc(N3CCCCC3)c(C#N)cc2CO1 (stereo unspecified) | ? | i | i | ?
Cc1ccc(CNC(=O)CCCc2cn(C)c3ccccc23)cc1 | nt | nt | i | 28µM
CCc1c(C)[nH]c2nc3ccccc3n2c1=O | i | i | i | 28µM
CCN1C(=O)[C@@H]2Cc3c([nH]c4ccccc34)C(c3cc(OC)c(OC)c(OC)c3)N2C1=S (stereo partly specified) | nt | nt | 94 | i
CCOC(=O)c1nn(-c2ccccc2)c(C(=O)OCC)c1N | i | i | i | 2µM
CN1CCc2c(sc3nc(SCC(=O)N4CCCCC4)n(-c4ccccc4)c(=O)c23)C1 | nt | nt | i | i
COc1ccc(C2c3sc(=O)[nH]c3SC3C4CCC(C4)C23)cc1OC (stereo unspecified) | 7.9µM | i | i | i
CCS(=O)(=O)N1CCC2(CC1)OC(=O)C(C)=C2C(=O)NCc1ccccc1C | nt | nt | nt | i
